This passage reports Percent Effect results from ChEMBL document CHEMBL3988442, “University of Dundee, Small-Polar-MMV Screening Library” (2021).

One experiment concerns the target T1, Arginase-2, mitochondrial (Homo sapiens) (UniProt P78540).
T1 sequence (whole entry): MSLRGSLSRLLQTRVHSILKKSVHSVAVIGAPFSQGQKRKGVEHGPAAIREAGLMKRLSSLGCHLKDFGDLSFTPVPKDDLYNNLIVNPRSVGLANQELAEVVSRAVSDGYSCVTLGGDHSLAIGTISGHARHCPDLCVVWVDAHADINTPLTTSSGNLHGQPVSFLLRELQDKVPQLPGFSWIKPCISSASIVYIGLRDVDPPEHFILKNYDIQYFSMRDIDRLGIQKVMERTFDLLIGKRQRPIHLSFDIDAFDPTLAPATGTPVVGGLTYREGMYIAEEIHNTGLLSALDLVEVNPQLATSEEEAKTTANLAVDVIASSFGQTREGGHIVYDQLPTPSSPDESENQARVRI
The experiment in a line: in vitro enzyme assay to detect the production of urea directly proportional to the activity of Arginase II. The conditions noted are these: 33.3 µM. Also noted: scale not given: in the data most compounds retested in dose-response had high values. The experiment is classed as functional.
In the case of `O=C1COC2(CCN(C(=O)c3ccco3)CC2)CN1Cc1ccccn1`, the Percent Effect was determined as 5.48%.

Take `Cc1ccn(-c2cccc(C(=O)N3CCCC(n4ccnc4C)C3)c2)n1` (stereo not given): the Percent Effect was -3.89%.

In the case of `Cc1ccoc1-c1nnc(CN2CCn3c(nnc3C3CC3)C2)o1`, the Percent Effect was 0.444%.

Consider `CC(=O)N1CCCC1c1csc(Nc2cnccn2)n1` (stereo not given), for which the Percent Effect came out at 2.21%.

Turning to `Fc1ccc(-c2nnc(CN3CCn4c(nnc4C4CC4)C3)o2)cc1`, the Percent Effect was found to be 1.77%.

`CC(C)c1cc(NC(=O)CN2CCNC(=O)C2)on1`: the Percent Effect was -1.43%.

For the compound `CN(C)c1ccc(NC(=O)NCc2ccccn2)cn1`, the Percent Effect was -0.205%.

Consider `CNc1snc(C)c1C(=O)N1CCCC(n2nc(C)cc2C)C1` (stereo not given), for which the Percent Effect was -3.1%.

Consider `COc1ccc(CN2CCC[C@@H]3CN(C(=O)c4ccco4)C[C@@H]32)cc1`, for which the Percent Effect was -4.05%.

For the compound `O=C(c1cc(Cl)c2c(c1)OCCO2)N1CCCC(n2cncn2)C1` (stereo not given), the Percent Effect came to 1.77%.

On to `CCC(=O)N1CCC(O)(c2ncc(OC)nc2OC)CC1`, for which the Percent Effect stood at 3.1%.

For the compound `CCCn1ncc2c(C(=O)Nc3n[nH]c(SC)n3)cc(C3CC3)nc21`, the Percent Effect is -13.7%.

`Cc1nc(CN(C)C2CCN(CCCOc3ccccc3)C2)no1` (stereo not given): the Percent Effect was -5.94%.

In the case of `CCOc1ncccc1NC(=O)NC1CCCN(c2ncccn2)C1` (stereo not given), the Percent Effect is -8.4%.

As to `COC(=O)NCc1cc2n(n1)CCCN(C(C)=O)C2`, the Percent Effect is -2.45%.

Consider `Fc1ccc(CN2CCC(c3n[nH]c4ncccc34)CC2)cc1F`, for which the Percent Effect is -0.885%.

Regarding `c1ccc(-c2nc(CN3CCc4c(ncn4C4CC4)C3)cs2)cc1`, the Percent Effect was -7.99%.

With `Cc1ccc(C(=O)N2CCCC3(CCCC(=O)N3C)C2)cc1F` (stereo not given), the Percent Effect is 4.11%.

Regarding `Cc1nn(C)c(N(C)C)c1CNC(C)c1cccc(OC(C)C)c1` (stereo not given), the Percent Effect was -7.58%.

Take `c1csc(-c2nc(CN3CCn4c(nnc4C4CC4)C3)co2)c1`: the Percent Effect amounted to 2.66%.

For `CCCc1n[nH]cc1C(=O)N1CCC(c2nccn2CCOC)CC1`, the Percent Effect is 20.6%.

In the case of `Cc1cc(C)n2cc(CN3CCCC3Cn3nc(C)nc3C)nc2n1` (stereo not given), the Percent Effect was found to be 3.1%.

As for `CN(C)S(=O)(=O)N1CCCC(c2cccc(Cc3ccccc3)n2)C1` (stereo not given), the Percent Effect was -5.31%.

For the compound `CC(C)NC(=O)CC1COC2(CCN(Cc3cccs3)CC2)C1` (stereo not given), the Percent Effect is 1.37%.

For `CCc1nc(C2CCCN2C(=O)c2c[nH]c(C)n2)no1` (stereo not given), the Percent Effect was -2.66%.

Regarding `Cc1cc(NC(=O)NCC2CCOC2)no1` (stereo not given), the Percent Effect turned out to be 9.76%.

On to `CC(C)(O)CN1CCN(C(=O)c2cccnc2O)CC1`, for which the Percent Effect was 2.46%.

Regarding `CC1(C)OCC(CNC(=O)c2cnn(-c3ccc(Cl)cc3)c2N)O1` (stereo not given), the Percent Effect was -0.443%.

For `O=c1c2ccccc2nc2n1C(CSc1ccc(Cl)cc1Cl)CN2` (stereo not given), the Percent Effect came out at 5.94%.

For `Cc1ccc(CN2CCCn3c(nc(CN4CCCC4)cc3=O)C2)s1`, the Percent Effect is -2.02%.

Turning to `CC(C(=O)N1CCCC1)N1CCC(c2nccn2Cc2cscn2)CC1` (stereo not given), the Percent Effect worked out at 5.94%.

With `Cn1ccc(C(=O)NCc2cccc(NC(=O)C3CCC3)c2)cc1=O`, the Percent Effect was -1.84%.

As for `c1cc(-c2nc(CN3CCn4c(nnc4C4CC4)C3)cs2)cs1`, the Percent Effect is -1.64%.

Turning to `Cc1ccc(-c2nc(CN3CCCC(Cn4cncn4)C3)no2)cc1` (stereo not given), the Percent Effect was -3.48%.

Turning to `c1cc(-c2noc(CN3CCn4c(nnc4C4CC4)C3)n2)co1`, the Percent Effect turned out to be 6.15%.

Turning to `Cn1cnc2c1CCN(Cc1cccc(C(N)=O)c1)C2`, the Percent Effect worked out at 2.87%.

In the case of `CCn1ccnc1CN(C)CC1CCCN1c1cccnn1` (stereo not given), the Percent Effect was determined as 0.887%.

For the compound `CNc1cc(C2CCCN2C(=O)c2ccc3oc(=O)n(C)c3c2)ccn1` (stereo not given), the Percent Effect is -1.33%.

For `Cc1cccc(N2CCN(C(=O)Nc3cnn(CC(N)=O)c3)CC2)c1`, the Percent Effect is 6.56%.

On to `CC(C)c1cc(N2CCC(N)CC2)n2nccc2n1`, for which the Percent Effect was -3.15%.

The target in a further experiment is T2, Proteasome subunit beta (Trypanosoma cruzi) (UniProt O96673).
T2 sequence (whole entry): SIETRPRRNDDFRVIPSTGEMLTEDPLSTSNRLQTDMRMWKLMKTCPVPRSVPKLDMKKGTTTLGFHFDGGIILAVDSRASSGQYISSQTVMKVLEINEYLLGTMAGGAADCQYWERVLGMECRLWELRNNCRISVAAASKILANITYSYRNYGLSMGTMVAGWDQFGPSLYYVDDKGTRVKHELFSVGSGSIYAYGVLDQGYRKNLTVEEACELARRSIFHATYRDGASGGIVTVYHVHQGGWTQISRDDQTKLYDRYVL
As to the kind of experiment: Trypanosoma cruzi proteasome chymotrypsin-like activity (TcProtChymo) assay. The class given is functional. On the set-up: scale not given: in the data most compounds retested in dose-response had high values. The conditions noted are these: 9.37 µM.
Take `O=C1COC2(CCN(C(=O)c3ccco3)CC2)CN1Cc1ccccn1`: the Percent Effect was 8.84%.

As for `Cc1ccn(-c2cccc(C(=O)N3CCCC(n4ccnc4C)C3)c2)n1` (stereo not given), the Percent Effect was found to be 8.42%.

As for `Cc1ccoc1-c1nnc(CN2CCn3c(nnc3C3CC3)C2)o1`, the Percent Effect was -4.16%.

In the case of `CC(=O)N1CCCC1c1csc(Nc2cnccn2)n1` (stereo not given), the Percent Effect amounted to 11.8%.

Regarding `Fc1ccc(-c2nnc(CN3CCn4c(nnc4C4CC4)C3)o2)cc1`, the Percent Effect came to 3.99%.

Consider `CC(C)c1cc(NC(=O)CN2CCNC(=O)C2)on1`, for which the Percent Effect came out at 11.2%.

With `CN(C)c1ccc(NC(=O)NCc2ccccn2)cn1`, the Percent Effect was 11.9%.

On to `CNc1snc(C)c1C(=O)N1CCCC(n2nc(C)cc2C)C1` (stereo not given), for which the Percent Effect came to 5.68%.

On to `COc1ccc(CN2CCC[C@@H]3CN(C(=O)c4ccco4)C[C@@H]32)cc1`, for which the Percent Effect was 17.6%.

`O=C(c1cc(Cl)c2c(c1)OCCO2)N1CCCC(n2cncn2)C1` (stereo not given): the Percent Effect was 1.78%.

As for `CCC(=O)N1CCC(O)(c2ncc(OC)nc2OC)CC1`, the Percent Effect was found to be 9.03%.

With `CCCn1ncc2c(C(=O)Nc3n[nH]c(SC)n3)cc(C3CC3)nc21`, the Percent Effect amounted to 11.8%.

In the case of `Cc1nc(CN(C)C2CCN(CCCOc3ccccc3)C2)no1` (stereo not given), the Percent Effect worked out at 20.9%.

`CCOc1ncccc1NC(=O)NC1CCCN(c2ncccn2)C1` (stereo not given): the Percent Effect worked out at 13.3%.

Consider `COC(=O)NCc1cc2n(n1)CCCN(C(C)=O)C2`, for which the Percent Effect is 7.19%.

In the case of `Fc1ccc(CN2CCC(c3n[nH]c4ncccc34)CC2)cc1F`, the Percent Effect was determined as 3.94%.

Regarding `c1ccc(-c2nc(CN3CCc4c(ncn4C4CC4)C3)cs2)cc1`, the Percent Effect stood at 16%.

`Cc1ccc(C(=O)N2CCCC3(CCCC(=O)N3C)C2)cc1F` (stereo not given): the Percent Effect was found to be 14.5%.

On to `Cc1nn(C)c(N(C)C)c1CNC(C)c1cccc(OC(C)C)c1` (stereo not given), for which the Percent Effect stood at 4.91%.

`c1csc(-c2nc(CN3CCn4c(nnc4C4CC4)C3)co2)c1`: the Percent Effect is 9.58%.

Take `CCCc1n[nH]cc1C(=O)N1CCC(c2nccn2CCOC)CC1`: the Percent Effect worked out at 7.19%.

`Cc1cc(C)n2cc(CN3CCCC3Cn3nc(C)nc3C)nc2n1` (stereo not given): the Percent Effect was 10.6%.

As to `CN(C)S(=O)(=O)N1CCCC(c2cccc(Cc3ccccc3)n2)C1` (stereo not given), the Percent Effect was determined as 14.4%.

Consider `CC(C)NC(=O)CC1COC2(CCN(Cc3cccs3)CC2)C1` (stereo not given), for which the Percent Effect was found to be 4.89%.

For the compound `CCc1nc(C2CCCN2C(=O)c2c[nH]c(C)n2)no1` (stereo not given), the Percent Effect is 12.1%.

Regarding `Cc1cc(NC(=O)NCC2CCOC2)no1` (stereo not given), the Percent Effect amounted to 5%.

`CC(C)(O)CN1CCN(C(=O)c2cccnc2O)CC1`: the Percent Effect turned out to be 9.13%.

On to `CC1(C)OCC(CNC(=O)c2cnn(-c3ccc(Cl)cc3)c2N)O1` (stereo not given), for which the Percent Effect came out at 14%.

In the case of `O=c1c2ccccc2nc2n1C(CSc1ccc(Cl)cc1Cl)CN2` (stereo not given), the Percent Effect was 13.3%.

With `Cc1ccc(CN2CCCn3c(nc(CN4CCCC4)cc3=O)C2)s1`, the Percent Effect was determined as 2.38%.

Regarding `CC(C(=O)N1CCCC1)N1CCC(c2nccn2Cc2cscn2)CC1` (stereo not given), the Percent Effect is 13%.

For the compound `Cn1ccc(C(=O)NCc2cccc(NC(=O)C3CCC3)c2)cc1=O`, the Percent Effect amounted to 12.3%.

Take `c1cc(-c2nc(CN3CCn4c(nnc4C4CC4)C3)cs2)cs1`: the Percent Effect stood at 5.55%.

For the compound `Cc1ccc(-c2nc(CN3CCCC(Cn4cncn4)C3)no2)cc1` (stereo not given), the Percent Effect amounted to 0.351%.

For `c1cc(-c2noc(CN3CCn4c(nnc4C4CC4)C3)n2)co1`, the Percent Effect is 2.13%.

On to `Cn1cnc2c1CCN(Cc1cccc(C(N)=O)c1)C2`, for which the Percent Effect was -3.67%.

Turning to `CCn1ccnc1CN(C)CC1CCCN1c1cccnn1` (stereo not given), the Percent Effect stood at 20.8%.

For the compound `CNc1cc(C2CCCN2C(=O)c2ccc3oc(=O)n(C)c3c2)ccn1` (stereo not given), the Percent Effect was 11.3%.

Consider `Cc1cccc(N2CCN(C(=O)Nc3cnn(CC(N)=O)c3)CC2)c1`, for which the Percent Effect stood at 1.28%.

Turning to `CC(C)c1cc(N2CCC(N)CC2)n2nccc2n1`, the Percent Effect was found to be 20.6%.
